Biological target: 26S proteasome regulatory subunit 4 homolog (UniProt P40327)
Experiment: cross-link between two proteins; cross-linking mass spectrometry

Sequence of 26S proteasome regulatory subunit 4 homolog (P40327 whole entry): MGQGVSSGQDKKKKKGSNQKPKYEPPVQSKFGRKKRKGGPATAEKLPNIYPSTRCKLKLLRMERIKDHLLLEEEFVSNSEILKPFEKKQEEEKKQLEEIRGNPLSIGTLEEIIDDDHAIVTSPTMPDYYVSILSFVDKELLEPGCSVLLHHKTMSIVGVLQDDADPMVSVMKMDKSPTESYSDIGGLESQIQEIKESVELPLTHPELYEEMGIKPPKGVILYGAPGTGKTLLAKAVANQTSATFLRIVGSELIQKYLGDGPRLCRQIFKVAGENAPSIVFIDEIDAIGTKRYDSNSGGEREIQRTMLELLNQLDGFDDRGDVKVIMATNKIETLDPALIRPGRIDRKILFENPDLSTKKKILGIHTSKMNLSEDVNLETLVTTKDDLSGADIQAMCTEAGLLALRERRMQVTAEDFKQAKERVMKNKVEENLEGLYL

Listed as a hit, yes:
Proteasome subunit alpha type-4, P40303
26S proteasome regulatory subunit RPN1, P38764
26S proteasome regulatory subunit 6B homolog, P33298
Proteasome subunit alpha type-3, P23638

Biological target: 26S proteasome regulatory subunit 6B homolog (UniProt P33298)
Experiment: as above

Sequence of 26S proteasome regulatory subunit 6B homolog (P33298 whole entry): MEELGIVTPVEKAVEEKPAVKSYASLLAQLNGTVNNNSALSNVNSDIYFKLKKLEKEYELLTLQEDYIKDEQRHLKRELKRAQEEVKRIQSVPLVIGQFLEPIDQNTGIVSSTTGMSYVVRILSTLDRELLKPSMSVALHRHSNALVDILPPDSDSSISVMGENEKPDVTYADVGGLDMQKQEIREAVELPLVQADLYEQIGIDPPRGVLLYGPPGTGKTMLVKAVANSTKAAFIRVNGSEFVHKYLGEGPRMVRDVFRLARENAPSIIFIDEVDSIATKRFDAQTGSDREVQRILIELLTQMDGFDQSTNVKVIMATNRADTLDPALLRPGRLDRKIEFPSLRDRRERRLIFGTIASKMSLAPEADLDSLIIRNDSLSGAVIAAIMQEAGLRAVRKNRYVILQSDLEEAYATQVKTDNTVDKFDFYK

Listed as a hit, yes:
Proteasome subunit alpha type-2, P23639
26S proteasome regulatory subunit 6A, P33297
Proteasome subunit alpha type-1, P21243
26S proteasome regulatory subunit RPN2, P32565

Biological target: 26S proteasome regulatory subunit 7 homolog (UniProt P33299)
Experiment: as above

Listed as a hit, yes:
Proteasome subunit alpha type-5, P32379
26S proteasome regulatory subunit 6B homolog, P33298
26S proteasome regulatory subunit RPN2, P32565

Biological target: 26S proteasome regulatory subunit 8 homolog (UniProt Q01939)
Experiment: as above

Sequence of 26S proteasome regulatory subunit 8 homolog (Q01939 whole entry): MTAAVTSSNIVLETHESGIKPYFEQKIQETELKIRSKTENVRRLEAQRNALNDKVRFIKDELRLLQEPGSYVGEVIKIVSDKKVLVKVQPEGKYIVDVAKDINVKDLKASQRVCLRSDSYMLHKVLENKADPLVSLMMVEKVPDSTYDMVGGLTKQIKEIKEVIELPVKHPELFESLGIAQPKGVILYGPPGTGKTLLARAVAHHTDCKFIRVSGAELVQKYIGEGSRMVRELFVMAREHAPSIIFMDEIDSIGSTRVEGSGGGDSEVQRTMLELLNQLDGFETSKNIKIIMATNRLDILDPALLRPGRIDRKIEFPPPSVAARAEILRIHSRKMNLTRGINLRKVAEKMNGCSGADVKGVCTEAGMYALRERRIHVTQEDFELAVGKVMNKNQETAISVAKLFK

Listed as a hit, yes:
Probable 26S proteasome regulatory subunit p28, P50086
Proteasome subunit alpha type-4, P40303
Proteasome subunit alpha type-2, P23639
26S proteasome regulatory subunit 7 homolog, P33299
26S proteasome regulatory subunit RPN1, P38764
26S proteasome regulatory subunit 6A, P33297
26S proteasome subunit RPT4, P53549
Proteasome subunit alpha type-3, P23638

Biological target: 26S proteasome regulatory subunit RPN1 (UniProt P38764)
Experiment: as above

Sequence of 26S proteasome regulatory subunit RPN1 (P38764 whole entry): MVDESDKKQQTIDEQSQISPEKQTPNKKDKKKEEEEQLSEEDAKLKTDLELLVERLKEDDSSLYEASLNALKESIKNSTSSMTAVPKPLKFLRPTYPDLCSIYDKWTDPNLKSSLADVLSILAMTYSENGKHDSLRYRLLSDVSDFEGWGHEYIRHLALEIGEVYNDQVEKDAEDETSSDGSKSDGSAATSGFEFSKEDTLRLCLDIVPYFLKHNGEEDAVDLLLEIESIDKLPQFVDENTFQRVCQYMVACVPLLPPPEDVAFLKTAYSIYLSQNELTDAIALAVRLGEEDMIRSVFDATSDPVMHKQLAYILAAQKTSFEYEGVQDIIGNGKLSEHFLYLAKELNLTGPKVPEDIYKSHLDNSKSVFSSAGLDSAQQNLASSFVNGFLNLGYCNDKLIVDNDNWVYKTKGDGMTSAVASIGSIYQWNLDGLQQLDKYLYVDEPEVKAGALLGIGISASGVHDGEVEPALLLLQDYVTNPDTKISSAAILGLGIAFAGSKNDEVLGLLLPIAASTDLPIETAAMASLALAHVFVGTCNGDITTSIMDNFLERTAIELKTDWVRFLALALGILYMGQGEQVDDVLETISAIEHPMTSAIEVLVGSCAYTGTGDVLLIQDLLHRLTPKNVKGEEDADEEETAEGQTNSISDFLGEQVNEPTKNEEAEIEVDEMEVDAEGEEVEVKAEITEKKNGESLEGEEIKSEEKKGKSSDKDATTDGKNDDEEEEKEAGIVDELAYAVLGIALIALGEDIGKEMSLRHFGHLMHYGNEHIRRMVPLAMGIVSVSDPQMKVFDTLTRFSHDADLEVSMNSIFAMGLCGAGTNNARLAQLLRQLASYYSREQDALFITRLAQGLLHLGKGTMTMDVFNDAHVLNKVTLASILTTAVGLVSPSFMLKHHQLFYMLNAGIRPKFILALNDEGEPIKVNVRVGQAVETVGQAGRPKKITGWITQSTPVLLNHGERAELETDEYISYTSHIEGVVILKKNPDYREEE

Listed as a hit, yes:
26S proteasome regulatory subunit 7 homolog, P33299
26S proteasome regulatory subunit 6B homolog, P33298
26S proteasome regulatory subunit RPN2, P32565

Biological target: 26S proteasome regulatory subunit RPN5 (UniProt Q12250)
Experiment: as above

Sequence of 26S proteasome regulatory subunit RPN5 (Q12250 whole entry): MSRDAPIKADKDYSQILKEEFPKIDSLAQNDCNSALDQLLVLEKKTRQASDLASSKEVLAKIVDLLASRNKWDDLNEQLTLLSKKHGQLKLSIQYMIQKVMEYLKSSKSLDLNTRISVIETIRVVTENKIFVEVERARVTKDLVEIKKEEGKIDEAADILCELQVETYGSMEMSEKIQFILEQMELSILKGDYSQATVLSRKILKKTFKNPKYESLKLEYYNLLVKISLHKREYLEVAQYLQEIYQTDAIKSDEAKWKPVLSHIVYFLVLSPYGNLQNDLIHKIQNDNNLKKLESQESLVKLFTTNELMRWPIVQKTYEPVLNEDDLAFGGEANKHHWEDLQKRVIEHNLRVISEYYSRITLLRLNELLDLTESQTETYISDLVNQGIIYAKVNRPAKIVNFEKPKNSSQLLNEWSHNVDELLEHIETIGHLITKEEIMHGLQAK

Listed as a hit, yes:
26S proteasome regulatory subunit 6A, P33297
Probable proteasome subunit alpha type-7, P21242
Proteasome subunit alpha type-1, P21243
26S proteasome subunit RPT4, P53549

Biological target: 26S proteasome regulatory subunit RPN6 (UniProt Q12377)
Experiment: as above

Sequence of 26S proteasome regulatory subunit RPN6 (Q12377 whole entry): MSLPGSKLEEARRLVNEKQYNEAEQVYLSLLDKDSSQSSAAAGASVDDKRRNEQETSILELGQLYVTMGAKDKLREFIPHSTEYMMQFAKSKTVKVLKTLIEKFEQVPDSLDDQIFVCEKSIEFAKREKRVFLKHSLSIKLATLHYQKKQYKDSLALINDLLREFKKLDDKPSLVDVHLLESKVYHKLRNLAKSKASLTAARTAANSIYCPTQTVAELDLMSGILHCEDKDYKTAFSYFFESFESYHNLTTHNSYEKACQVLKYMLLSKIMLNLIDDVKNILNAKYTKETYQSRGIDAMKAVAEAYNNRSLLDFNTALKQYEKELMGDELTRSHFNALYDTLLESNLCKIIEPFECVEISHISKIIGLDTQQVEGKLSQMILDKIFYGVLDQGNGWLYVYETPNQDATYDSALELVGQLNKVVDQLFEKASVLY

Listed as a hit, yes:
Probable 26S proteasome regulatory subunit p28, P50086
Proteasome subunit alpha type-2, P23639
26S proteasome regulatory subunit 8 homolog, Q01939
26S proteasome regulatory subunit 6B homolog, P33298
26S proteasome regulatory subunit RPN2, P32565
Proteasome subunit alpha type-3, P23638

Biological target: 26S proteasome regulatory subunit RPN7 (UniProt Q06103)
Experiment: as above

Sequence of 26S proteasome regulatory subunit RPN7 (Q06103 whole entry): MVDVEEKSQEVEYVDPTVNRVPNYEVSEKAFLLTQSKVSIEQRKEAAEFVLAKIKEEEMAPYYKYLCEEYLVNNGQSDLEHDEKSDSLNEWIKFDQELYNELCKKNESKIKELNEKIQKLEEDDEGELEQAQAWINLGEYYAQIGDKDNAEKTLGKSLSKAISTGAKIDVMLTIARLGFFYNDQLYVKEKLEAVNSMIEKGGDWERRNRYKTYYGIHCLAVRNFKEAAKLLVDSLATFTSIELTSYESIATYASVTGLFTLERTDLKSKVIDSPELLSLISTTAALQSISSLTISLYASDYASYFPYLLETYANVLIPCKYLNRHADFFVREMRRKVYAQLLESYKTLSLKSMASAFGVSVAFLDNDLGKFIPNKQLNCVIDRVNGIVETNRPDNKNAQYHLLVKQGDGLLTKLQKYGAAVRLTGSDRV

Listed as a hit, yes:
26S proteasome regulatory subunit 7 homolog, P33299
26S proteasome regulatory subunit 8 homolog, Q01939
26S proteasome regulatory subunit RPN1, P38764
Proteasome subunit alpha type-3, P23638

Biological target: 26S proteasome regulatory subunit RPN8 (UniProt Q08723)
Experiment: as above

Sequence of 26S proteasome regulatory subunit RPN8 (Q08723 whole entry): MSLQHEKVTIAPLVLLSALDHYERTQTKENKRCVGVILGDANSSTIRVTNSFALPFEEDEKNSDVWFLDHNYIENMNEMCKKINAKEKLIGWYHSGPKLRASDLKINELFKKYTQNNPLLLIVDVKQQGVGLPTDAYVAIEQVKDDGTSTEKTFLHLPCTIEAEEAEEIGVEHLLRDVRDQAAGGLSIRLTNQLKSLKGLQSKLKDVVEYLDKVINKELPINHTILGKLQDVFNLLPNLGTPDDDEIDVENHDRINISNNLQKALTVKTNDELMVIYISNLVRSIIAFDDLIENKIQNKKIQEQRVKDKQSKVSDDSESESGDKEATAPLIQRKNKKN

Listed as a hit, yes:
26S proteasome regulatory subunit 7 homolog, P33299
26S proteasome regulatory subunit 8 homolog, Q01939
26S proteasome regulatory subunit RPN1, P38764
26S proteasome regulatory subunit 6A, P33297
26S proteasome regulatory subunit 6B homolog, P33298
26S proteasome regulatory subunit RPN2, P32565
26S proteasome subunit RPT4, P53549

Biological target: 26S proteasome regulatory subunit RPN9 (UniProt Q04062)
Experiment: as above

Sequence of 26S proteasome regulatory subunit RPN9 (Q04062 whole entry): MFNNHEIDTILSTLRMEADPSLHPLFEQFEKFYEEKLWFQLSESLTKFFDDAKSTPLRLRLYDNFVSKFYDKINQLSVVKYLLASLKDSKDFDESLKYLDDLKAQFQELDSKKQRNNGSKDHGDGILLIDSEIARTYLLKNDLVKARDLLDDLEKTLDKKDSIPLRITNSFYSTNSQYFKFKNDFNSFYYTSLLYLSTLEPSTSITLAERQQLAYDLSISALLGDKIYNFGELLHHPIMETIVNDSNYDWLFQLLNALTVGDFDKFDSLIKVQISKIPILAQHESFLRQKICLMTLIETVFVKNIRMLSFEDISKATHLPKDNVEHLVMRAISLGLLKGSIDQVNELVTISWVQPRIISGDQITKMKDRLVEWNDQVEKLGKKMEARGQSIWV

Listed as a hit, yes:
26S proteasome regulatory subunit RPN12, P32496
26S proteasome subunit RPT4, P53549
Ubiquitin C-terminal hydrolase RPN11, P43588

Biological target: 26S proteasome subunit RPT4 (UniProt P53549)
Experiment: as above

Sequence of 26S proteasome subunit RPT4 (P53549 whole entry): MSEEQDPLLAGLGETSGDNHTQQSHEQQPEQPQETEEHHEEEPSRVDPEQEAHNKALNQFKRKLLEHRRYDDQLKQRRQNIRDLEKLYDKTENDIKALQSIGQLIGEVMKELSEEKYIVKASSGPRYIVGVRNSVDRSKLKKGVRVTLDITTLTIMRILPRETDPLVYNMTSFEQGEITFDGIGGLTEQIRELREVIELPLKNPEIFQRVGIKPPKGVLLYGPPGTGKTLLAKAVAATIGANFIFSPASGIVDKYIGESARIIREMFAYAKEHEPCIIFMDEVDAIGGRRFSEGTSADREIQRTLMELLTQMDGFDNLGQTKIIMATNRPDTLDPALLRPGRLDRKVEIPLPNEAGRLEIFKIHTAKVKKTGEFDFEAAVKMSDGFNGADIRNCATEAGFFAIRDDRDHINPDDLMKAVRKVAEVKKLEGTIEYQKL

Listed as a hit, yes:
26S proteasome regulatory subunit 7 homolog, P33299
26S proteasome regulatory subunit 4 homolog, P40327
26S proteasome regulatory subunit RPN1, P38764
Probable proteasome subunit alpha type-7, P21242
Proteasome subunit alpha type-1, P21243

— PMC6753376
